Bioassay records deposited in PubChem BioAssay by National Center for Advancing Translational Sciences (NCATS).
AMA1 RON2 block: inhibitors of Plasmodium falciparum AMA1-RON2 interaction; AlphaScreen AMA1-biotinylated RON2 peptide binding; Potency, µM (doses to about 58.2 µM), for inactives: at the top dose activity change, negative = inhibition, most hits filed as inhibitors; 360,000 tested, 0.2% active; AID 720542;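 also: 0% = vehicle wells and -100% = peptide control; nearly all actives have a fitted effect of over 45% in size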
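AMA1 (3D7) with his tag at 25 nM final met compounds first, then biotinylated RON2 peptide at 25 nM; detection used donor plus acceptor beads, 10 µg/mL apiece, read by AlphaScreen after 30 min at room temperature.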
HCV inh: blocks hepatitis C virus; Huh7.5.1 HCVcc-Cre infection, luciferase reporter, 44 h; Potency, µM (top dose mostly 41.8 µM), for inactives: at the highest dose activity change, negative = inhibition, hits mostly inhibitors; 340,000 tested, 3.4% active
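Cells seeded at 1,000/well and cultured 4 h, then compounds added followed by HCVcc-Cre virus (~0.5 moi). After 44 h further culture, luciferase substrate was added, plates held 15 min at room temperature, and luminescence read for 15 sec.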
Pf growth 48h: P. falciparum growth inhibition at 48 hours (one generation); P. falciparum luciferase growth in erythrocytes, 48 h; Potency, µM (doses to about 28.7 µM), without a hit: at the highest dose activity change, negative = inhibition, hits mostly inhibitors; 310,000 tested, 5.9% active; AID 504832
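In quantitative HTS format, infected erythrocytes bearing luciferase-reporter parasites were treated for a single generation at 37 C. Luminescence after adding detection reagent served as the growth measure.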
AmpC detergent: inhibitors of E. coli AmpC beta-lactamase with detergent. AmpC hydrolysis of nitrocefin, absorbance 480 nm, 0.01% Triton. Potency, µM (doses to about 114 µM), for inactives: at the highest dose activity change, negative = inhibition, most hits filed as inhibitors. 370,000 tested, 0.041% active. AID 485294;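 also: 0% = no-compound wells and -100% = no-enzyme wells; nearly all actives have a fitted effect of over 25% in size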
Target sequence (P00811 whole entry, looked up): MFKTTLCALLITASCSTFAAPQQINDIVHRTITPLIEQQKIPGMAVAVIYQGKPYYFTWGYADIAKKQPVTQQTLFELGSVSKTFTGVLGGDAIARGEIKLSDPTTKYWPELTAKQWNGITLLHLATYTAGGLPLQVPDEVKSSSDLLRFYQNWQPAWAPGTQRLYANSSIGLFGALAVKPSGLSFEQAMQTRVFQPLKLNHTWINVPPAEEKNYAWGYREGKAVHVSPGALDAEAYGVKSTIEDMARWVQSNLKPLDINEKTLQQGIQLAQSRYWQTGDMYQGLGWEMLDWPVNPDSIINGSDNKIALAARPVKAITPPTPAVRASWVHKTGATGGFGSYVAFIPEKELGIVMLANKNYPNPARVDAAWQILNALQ
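AmpC (5.3 nM in the dispensed reagent) in 20 mM phosphate pH 7.0 with 0.01% (detergent screen) or 0.0001% Triton X-100 was preincubated with compounds for 15 min at room temperature. Nitrocefin was then added from an 800 uM solution, and hydrolysis was followed at 480 nm.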
Pf growth 96h: P. falciparum growth inhibition at 96 hours. P. falciparum luciferase reporter growth, 96 h. Potency, µM (highest dose often 28.7 µM), for inactives: top-dose activity change, negative = inhibition, hits mostly inhibitors. 320,000 tested, 6.9% active
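P. falciparum expressing integrated firefly luciferase, in erythrocytes at 2% hematocrit, 0.05% parasitemia, incubated with compounds 96 h at 37 C, 5% CO2. Growth inhibition read as loss of luminescence; two-generation exposure targets delayed-death apicoplast inhibitors.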
AmpC inh no detg: inhibitors of E. coli AmpC beta-lactamase without detergent; 330,000 tested, 0.52% active; AmpC nitrocefin hydrolysis, absorbance 480 nm, 0.0001% Triton; Potency, µM (titrated, usually from 57.1 µM), for inactives: at the top dose activity change, negative = inhibition, usual class: inhibitors; P00811;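 also: plate controls were no compound for no effect and no enzyme for full effect; nearly all actives have a fitted effect of over 20% in size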
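20 mM phosphate pH 7.0 + 0.01% (detergent screen) or 0.0001% Triton X-100; 5.3 nM AmpC reagent; cpd preinc 15 min RT; nitrocefin (800 uM stock) to start; A480 q20 s × 4 min; Activity was normalised to no-enzyme and no-compound control wells.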
An asterisk follows results filed as active; ? = inconclusive; . = not tested or not shown; [ ] = another dose, or the depositor's remark. Hits are enriched below; roughly 11% of the tested compounds scored in any of these assays. Calls follow the shape of the dose curve; as a rule, active = well fitted curve in the direction sought with a large enough effect; inconclusive = small, poorly fitted or top-dose-only effect, or another doubt; inactive = no such curve, though single readings can be large; an effect the other way counts as inactive or inconclusive. Unless noted, % is scaled to controls: 0 for no effect and ±100 for the full control effect; potency is read from the fitted curve at half-maximal effect.

SMILES	AMA1 RON2 block	HCV inh	Pf growth 48h	AmpC detergent	Pf growth 96h	AmpC inh no detg
Cc1ccc2oc(=O)n(CC(=O)OC(C)C)c2c1	3.3%	9.3%	0.0%	-6.2%	10.4µM*	-15.4%
Cn1c(CNc2nc3ccccc3n2CCN2CCCCC2)nc2ccccc21	16.5%	?	11.7µM*	-8.2%	2.62µM*	-36.3%
COc1cc2c(-c3cc(Br)ccc3O)nc3c(c(C)nn3-c3ccccc3)c2cc1OC	.	.	.	9.2%	.	.
CN(C)S(=O)(=O)c1ccc(C(=O)Nc2ccccc2C(=O)O)cc1	-3.4%	5.6%	-12.1%	?	13.1µM*	-15.0%
Cc1cccc2c1-c1sc(C(=O)Nc3nccs3)cc1CO2	126.5%	?	.	?	8.28µM*	-34.0%
O=C(O)c1ccccc1-c1ccc(C=C2C(=O)N(c3ccccc3)C(=S)N(c3ccccc3)C2=O)o1	-14.7%	-2.8%	24.3%	?	11.7µM*	-54.4%
O=[N+]([O-])c1ccc(N2CCN(S(=O)(=O)c3ccccc3)CC2)cc1NCc1cccnc1	-9.3%	19.1%	9.28µM*	-5.2%	-0.5%	-17.0%
COc1cccc2sc(Nc3nnc(-c4ccc(F)cc4)o3)nc12	42.1%	?	11.7µM*	?	1.85µM*	137.7%
Cn1c(C=O)c(C#Cc2ccccc2)c2ccccc21	165.9%	7.94µM*	11.7µM*	10.5%	?	-40.0%
Cc1cc(C)cc(C(=O)NC(CC(N)=O)c2ccc(N3CCN(c4ccccc4)CC3)c([N+](=O)[O-])c2)c1 (centres undefined)	0.0%	2.6%	-17.6%	-9.4%	30.6%	-6.0%
Cn1c(N)c(C(=O)COC(=O)c2cc(-c3ccco3)nc3ccccc23)c(=O)n(Cc2ccccc2)c1=O	.	2.1%[8.37 µM]	?	-9.1%	9.28µM*	?
Cn1c(=O)c2c(nc(NCc3ccccc3)n2C)n(C)c1=O	-1.1%	11.6%	-6.6%	1.3%	.	-12.1%
CCOC(=O)c1[nH]c2ccc(OC)cc2c1NC(=S)N1CCN(c2ccc(F)cc2)CC1	1.7%[11.6 µM]	-12.3%	-19.0%	-6.1%	?	6.2%
COc1cc(OC)c(NC(=O)C(C)n2nc(-c3ccc(C)c(C)c3)ccc2=O)cc1Cl (centres undefined)	.	.	.	16.1%	.	.
N/C(CN1CCCC1=O)=N\OC(=O)c1ccc(Cl)c(Cl)c1	6.5%	-1.6%	16.2%	-13.8%	8.8%	-12.1%
CN1CCC2(CC1)Nc1nc(SCc3ccc(Cl)cc3)nn1C1=C2CN(C)CC1	-20.0%	14.1µM*	3.29µM*	-14.9%	-10.2%	21.4%
COc1cccc2sc(Nc3nnc(-c4cccs4)o3)nc12	23.6%	?	?	-14.5%	143.6%	44.8%
Cc1ccc(Cn2ncc3c(N4CCN(c5ccc(C)cc5)CC4)ncnc32)cc1	?	?	?	-7.3%	51.4%	-20.8%
O=[N+]([O-])c1cccnc1SCc1c(F)cccc1Cl	-1.3%	15.3%	13.1µM*	-4.7%	?	-24.0%
COc1cc2c(cc1OC)CN(C(=O)CN1CCN(S(=O)(=O)c3ccc(C)c(C)c3)CC1)CC2	-9.6%	?	?	-7.7%	13.1µM*	211.0%
CC(C)=CCCC(C)CN1CCC(O)CC1 (centres undefined)	-1.5%	-5.3%	10.1%	?	0.0%	.
CCn1cc(S(=O)(=O)c2cccc(C)c2)c(=O)c2cc(F)c(N3CCCC(C)C3)cc21 (centres undefined)	.	.	.	3.1%	.	.
COc1cccc(N(C(=O)CNC(=O)c2ccco2)C(C(=O)NC2CCCCC2)c2ccncc2)c1 (centres undefined)	-6.2%	31.1%	-5.1%	?	9.28µM*	-7.1%
CCOCCc1nnc(NC(=O)C(=O)c2cc(C)n(-c3ccc(C)cc3C)c2C)s1	.	.	.	-0.5%	.	.
COc1ccc(N(C(=O)c2snc(C(N)=O)c2N)C(C(=O)NC2CCCC2)c2ccco2)c(OC)c1 (centres undefined)	-12.3%	?	?	-18.0%	?	16.9%
SMILES	AMA1 RON2 block	HCV inh	Pf growth 48h	AmpC detergent	Pf growth 96h	AmpC inh no detg
CCOc1ccc(CN=C(N)N=C(N)N)cc1Cl	7.9%	?	?	-12.8%	60.5%	-6.1%
C=CCSc1nnc(-c2nnc(SCC=C)n2CC)n1CC	-14.0%	-2.8%	10.4µM*	-9.6%	11.7µM*	-0.4%
CCn1cc(Br)c(C(=O)Nc2sc3c(c2C(N)=O)CCCC3)n1	5.2%	-2.7%	12.4%	3.2%	18.5%	-19.2%
CCCn1c2ccccc2c2nnc(SCc3[nH]c(=O)[nH]c3C(=O)CCCCC(=O)OCC)nc21	14.3%	-25.8%	?	-0.6%	10.4µM*	53.6%
OCCN1CCN(CCCN2c3ccccc3Sc3ccc(C(F)(F)F)cc32)CC1	-26.8%	?	5.22µM*	-5.7%	1.85µM*	197.0%
COc1cc(C2NC(=O)NC(C)=C2C(=O)Nc2cc(C)cc(C)c2)ccc1O (centres undefined)	.	.	.	9.9%	.	.
Cc1cccc(NC2=C(NC(=O)c3ccccc3)C(=O)c3ccccc3C2=O)c1	?	?	0.465µM*	-11.5%	?	-29.2%
Cc1cc(C)c(NC(=O)CCCN2C(=O)COc3ccc(C)cc32)c(C)c1	.	.	.	0.8%	.	.
COc1ccc(CCNC(=O)c2nn(C)c3c2CS(=O)(=O)c2ccccc2-3)c(OC)c1	5.4%	11.2µM*	-18.0%	-7.9%	?	-9.9%
Clc1ccc(-c2noc(CN3CCN(c4ccccc4)CC3)n2)cc1	-2.1%	11.3%	3.0%	?	-3.1%	-15.7%
Cc1ccc(NS(=O)(=O)N2CCOCC2)cc1	-1.7%	11.4%	22.5%	4.6%	?	-5.8%
Cc1ccc(Nc2cc(C)nc3ccc(C)cc23)cc1	-7.9%	?	-105.4%	?	0.0415µM*	1.6%
CCOC(=O)c1cnc2ccc(C(=O)OC)cc2c1NCCc1ccc(OC)c(OC)c1	3.8%	?	10.4µM*	-10.7%	1.0%	140.3%
CCC[C@H]1NC(=O)[C@H](C)N(C)C(=O)C(C)(C)C(=O)C(C)NC(=O)[C@H](Cc2ccc(OC)cc2)N(C)C(=O)[C@H](C(C)C)N(C)C(=O)CNC(=O)[C@H](CC(C)C)N(C)C(=O)CNC(=O)[C@H]([C@@H](C)CC)OC(=O)[C@H]1C (some centres undefined)	-4.0%	0.562µM*	.	.	.	199.2%
COc1ccc(N2CCN(Cc3nc(N)nc(Nc4ccccc4OC)n3)CC2)cc1	-9.1%	-6.7%	-29.1%	2.4%	?	94.2%
COc1ccc(CC(=O)Nc2cccc(S(=O)(=O)N3CCOCC3)c2)cc1OC	27.2%	3.55µM*	-23.1%	-8.0%	?	-13.1%
COc1ccc(NC(=O)c2c(C)oc3ccc(O)c(CN4CCCCCC4)c23)cc1Cl	.	.	.	-5.2%	.	.
